In PubChem BioAssay:
Records with an inconclusive call do not appear. A number with no mark means an inactive call.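 How the source made its calls: active means viability at or below 27.92% in each of two runs, the all-compound median minus 4 SD; inconclusive means no clear call, values can overlap the other calls; inactive means the rest.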

Test: growth suppression of PTEN-deleted HCT116, pilot screen, cell-based, HCT116 clonal line, CellTiter-Glo (AID 824);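 further: 0% = 20 µM Hyamine control and 100% = vehicle cell control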
Conditions: 60 h, at 10 µM, stronger effect = lower value

| Compound | viability |
| --- | --- |
| Cc1oc2cc(O)ccc2c(=O)c1N1C(=O)c2ccccc2C1=O | 99.8% |
| Cc1ccc(C2CC(c3ccc(F)cc3)Nc3nc(N)nn32)cc1 (stereo not drawn) | 86.7% |
| CCOC(=O)c1c(C)n(C)c2cc(Br)c(C(=O)OC)cc12 | 96.3% |
| COc1ccc(N(CC(=O)NCc2ccco2)S(=O)(=O)c2c(C)nn(C)c2C)cc1 | 92.6% |
| CC1CCC(NC(=O)CC2Oc3ccccc3NC2=O)CC1 (stereo not drawn) | 97.8% |
| COc1ccccc1N1CCN(C(=O)c2cc3cc(Br)ccc3oc2=O)CC1 | 94.1% |
| O=C(NC1CCCCCC1)C1CCN(S(=O)(=O)c2cccc3cccnc23)CC1 | 105% |
| CCOc1ccc2[nH]c(C)c(CN3CCOCC3)c(=O)c2c1 | 99% |
| COc1ccc(OC)c(CCNC(=O)C2CCN(c3nnc(-n4cccc4)s3)CC2)c1 | 81.9% |
| CN1C(=O)C(O)(CC(=O)c2cccnc2)c2ccccc21 (stereo not drawn) | 85% |
| COc1ccc(C2C(C(=O)NCC3CCCO3)c3cc(OC)c(OC)cc3C(=O)N2C)cc1OC (stereo not drawn) | 99.7% |
| Cc1cc(OCC(=O)Nc2cc(-c3nn4c(C)nnc4s3)ccc2C)ccc1Cl | 82% |
| Cc1ccccc1-n1c(Cn2c(=O)sc3ccccc32)nnc1SCC(=O)Nc1nccs1 | 59.9% |
| CN=C1SC(CC(=O)Nc2ccccc2F)C(=O)N1C (stereo not drawn) | 98.9% |
| CCSc1nnc(NC(=O)CSc2nc3c(c(=O)n2CCOC)SC(C)C3)s1 (stereo not drawn) | 94.4% |
| CCCc1cc(=O)oc2cc3occ(C)c3cc12 | 97.6% |
| COc1ccc(OC)c(CN2CCN(c3ccccc3OC)CC2)c1 | 71.6% |
| CC(C)(C)OC(=O)N1CCC(C(N)=O)CC1 | 104% |
| CC1=C(C(N)=O)C(c2ccccn2)n2nc(SCc3ccccc3Cl)nc2N1 (stereo not drawn) | 83.3% |
| COc1cc(C2NC(=O)NC(C)=C2C(=O)OC2CCCCC2)cc(Br)c1O (stereo not drawn) | 77.3% |
| CC1CCCN(C(=O)c2ccc3c(c2)C(=O)N(CCC2=CCCCC2)C3=O)C1 (stereo not drawn) | 83.8% |
| COc1ccc(N2CSC3=C(C#N)C(c4cccc(OC)c4OC)CC(=O)N3C2)cc1 (stereo not drawn) | 92.6% |
| COC(=O)C1C2C=CC3(CN(C(C)C)C(=O)C13)O2 (stereo not drawn) | 102% |
